“And” between values parts separate entries of the source, which are not always exact repeats. Equal values may be shown once. About 2,000 (36%) of roughly 5,500 compounds were called active. Roughly 18% stayed inconclusive and do not appear here. No stated cut-off is given here; in the data, active means normalized growth mostly below about 0.91 (no sharp cut-off); inconclusive means no clear call, values can overlap the other calls; inactive means mostly above about 0.92. The list shows a part of the results.
Experiment: chemical genetic growth profiling, strain panel (AID 1159580);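 further: tested at 20 µM; growth read once vehicle control cultures reached saturation at 30 °C; 1 = growth at the plate median or of vehicle wells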
Conditions: growth OD

Measured: normalized growth

COc1ccc2cc([C@H](C)C(=O)O)ccc2c1
active: S. cerevisiae deletion strains, locus YLR113W, strain HOG1, stronger effect = lower value 0.757 | S. cerevisiae deletion strains, locus YNL298W, strain CLA4, stronger effect = lower value 0.848 | S. cerevisiae deletion strains, locus YPL256C, strain CLN2, stronger effect = lower value 0.807
inactive: S. cerevisiae deletion strains, locus YJR075W, strain HOC1, stronger effect = lower value 1.01 and 0.988 | S. cerevisiae deletion strains, locus YKL009W, strain mrt4, stronger effect = lower value 0.916 | S. cerevisiae deletion strains, locus YKL068W, stronger effect = lower value 0.983 | S. cerevisiae deletion strains, locus YKL085W, strain MDH1 (second series), stronger effect = lower value 0.977 | S. cerevisiae deletion strains, locus YKL085W, strain MDH1, stronger effect = lower value 0.977 | S. cerevisiae deletion strains, locus YKL160W, strain elf1, stronger effect = lower value 0.988 | S. cerevisiae deletion strains, locus YKL190W, strain CNB1, stronger effect = lower value 1 | S. cerevisiae deletion strains, locus YKR001C, strain vps1, stronger effect = lower value 0.943 | S. cerevisiae deletion strains, locus YKR026C, strain gcn3, stronger effect = lower value 0.983 | S. cerevisiae deletion strains, locus YKR091W, strain srl3, stronger effect = lower value 0.982 | S. cerevisiae deletion strains, locus YLL001W, strain dnm1, stronger effect = lower value 0.982 | S. cerevisiae deletion strains, locus YLL026W, stronger effect = lower value 0.997 | S. cerevisiae deletion strains, locus YLL041C, strain sdh2, stronger effect = lower value 0.971 | S. cerevisiae deletion strains, locus YLR027C, strain aat2, stronger effect = lower value 0.971 | S. cerevisiae deletion strains, locus YLR039C, strain RIC1, stronger effect = lower value 0.929 | S. cerevisiae deletion strains, locus YLR058C, strain SHM2, stronger effect = lower value 1.01 | S. cerevisiae deletion strains, locus YLR102C, strain apc9, stronger effect = lower value 0.986 | S. cerevisiae deletion strains, locus YLR221C, strain rsa3, stronger effect = lower value 0.993 | S. cerevisiae deletion strains, locus YLR258W, strain gsy2, stronger effect = lower value 0.982 | S. cerevisiae deletion strains, locus YLR262C, strain YPT6 (second series), stronger effect = lower value 0.944 | S. cerevisiae deletion strains, locus YLR262C, strain YPT6, stronger effect = lower value 0.903 | S. cerevisiae deletion strains, locus YLR268W, strain sec22, stronger effect = lower value 1.05 | S. cerevisiae deletion strains, locus YLR320W, strain mms22, stronger effect = lower value 0.955 | S. cerevisiae deletion strains, locus YLR330W, strain CHS5, stronger effect = lower value 0.997 | S. cerevisiae deletion strains, locus YLR342W, strain FKS1 (second series), stronger effect = lower value 0.98 | S. cerevisiae deletion strains, locus YLR342W, strain FKS1, stronger effect = lower value 0.967 | S. cerevisiae deletion strains, locus YLR357W, strain rsc2, stronger effect = lower value 0.963 | S. cerevisiae deletion strains, locus YLR370C, strain arc18, stronger effect = lower value 0.971 | S. cerevisiae deletion strains, locus YLR371W, strain rom2, stronger effect = lower value 0.989 | S. cerevisiae deletion strains, locus YLR384C, strain iki3, stronger effect = lower value 0.976 | S. cerevisiae deletion strains, locus YLR418C, strain cdc73, stronger effect = lower value 0.971 | S. cerevisiae deletion strains, locus YML016C, strain PPZ1, stronger effect = lower value 1 | S. cerevisiae deletion strains, locus YML032C, strain rad52, stronger effect = lower value 1 | S. cerevisiae deletion strains, locus YML120C, strain ndi1, stronger effect = lower value 0.99 | S. cerevisiae deletion strains, locus YML124C, strain tub3, stronger effect = lower value 0.992 | S. cerevisiae deletion strains, locus YMR058W, strain fet3, stronger effect = lower value 0.969 | S. cerevisiae deletion strains, locus YMR078C, strain ctf18, stronger effect = lower value 0.977 | S. cerevisiae deletion strains, locus YMR125W, strain sto1, stronger effect = lower value 0.972 | S. cerevisiae deletion strains, locus YMR129W, stronger effect = lower value 0.96 | S. cerevisiae deletion strains, locus YMR205C, strain PFK2, stronger effect = lower value 0.974 | S. cerevisiae deletion strains, locus YMR223W, strain ubp8, stronger effect = lower value 0.963 | S. cerevisiae deletion strains, locus YMR231W, strain pep5, stronger effect = lower value 0.987 | S. cerevisiae deletion strains, locus YMR263W, strain SAP30, stronger effect = lower value 1.01 and 0.996 | S. cerevisiae deletion strains, locus YMR307W, strain GAS1, stronger effect = lower value 0.955 | S. cerevisiae deletion strains, locus YNL067W, strain RPL9B, stronger effect = lower value 1.02 | S. cerevisiae deletion strains, locus YNL071W, strain lat1, stronger effect = lower value 0.96 | S. cerevisiae deletion strains, locus YNL128W, strain TEP1, stronger effect = lower value 0.996 and 0.976 | S. cerevisiae deletion strains, locus YNL153C, strain GIM3, stronger effect = lower value 1.02 and 1.01 | S. cerevisiae deletion strains, locus YNL175C, strain NOP13, stronger effect = lower value 0.964 | S. cerevisiae deletion strains, locus YNL183C, strain NPR1, stronger effect = lower value 0.88 | S. cerevisiae deletion strains, locus YNL197C, strain WHI3, stronger effect = lower value 0.963 | S. cerevisiae deletion strains, locus YNL209W, strain ssb2, stronger effect = lower value 0.978 | S. cerevisiae deletion strains, locus YNL224C, strain SQS1, stronger effect = lower value 0.978 | S. cerevisiae deletion strains, locus YNL233W, strain BNI4, stronger effect = lower value 1.02 | S. cerevisiae deletion strains, locus YNL248C, strain rpa49, stronger effect = lower value 0.977 | S. cerevisiae deletion strains, locus YNL250W, strain rad50, stronger effect = lower value 0.928 | S. cerevisiae deletion strains, locus YNL271C, strain bni1, stronger effect = lower value 0.938 | S. cerevisiae deletion strains, locus YNL307C, strain MCK1, stronger effect = lower value 0.98 | S. cerevisiae deletion strains, locus YNL322C, strain KRE1 (second series), stronger effect = lower value 0.938 | S. cerevisiae deletion strains, locus YNL322C, strain KRE1, stronger effect = lower value 1.01 and 0.995 | S. cerevisiae deletion strains, locus YNR049C, strain mso1, stronger effect = lower value 0.972 | S. cerevisiae deletion strains, locus YNR052C, strain pop2, stronger effect = lower value 0.969 | S. cerevisiae deletion strains, locus YOL006C, strain TOP1, stronger effect = lower value 1.06 | S. cerevisiae deletion strains, locus YOL012C, strain htz1 1.17 | S. cerevisiae deletion strains, locus YOL147C, strain pex11, stronger effect = lower value 0.994 | S. cerevisiae deletion strains, locus YOR001W, strain rrp6, stronger effect = lower value 0.957 | S. cerevisiae deletion strains, locus YOR061W, strain CKA2, stronger effect = lower value 1 | S. cerevisiae deletion strains, locus YOR069W, strain VPS5, stronger effect = lower value 1 | S. cerevisiae deletion strains, locus YOR070C, strain gyp1, stronger effect = lower value 0.978 | S. cerevisiae deletion strains, locus YOR080W, strain dia2, stronger effect = lower value 0.976 | S. cerevisiae deletion strains, locus YOR083W, strain WHI5 (second series), stronger effect = lower value 0.972 | S. cerevisiae deletion strains, locus YOR083W, strain WHI5, stronger effect = lower value 1.01 | S. cerevisiae deletion strains, locus YOR106W, strain vam3, stronger effect = lower value 0.978 | S. cerevisiae deletion strains, locus YOR136W, strain idh2, stronger effect = lower value 0.993 | S. cerevisiae deletion strains, locus YOR144C, strain elg1, stronger effect = lower value 0.995 | S. cerevisiae deletion strains, locus YOR184W, strain ser1, stronger effect = lower value 0.958 | S. cerevisiae deletion strains, locus YOR231W, strain MKK1, stronger effect = lower value 0.898 | S. cerevisiae deletion strains, locus YOR265W, strain rbl2, stronger effect = lower value 0.994 | S. cerevisiae deletion strains, locus YOR270C, strain vph1, stronger effect = lower value 0.938 | S. cerevisiae deletion strains, locus YOR290C, strain snf2, stronger effect = lower value 0.937 | S. cerevisiae deletion strains, locus YOR316C, strain cot1, stronger effect = lower value 0.999 | S. cerevisiae deletion strains, locus YPL051W, strain arl3, stronger effect = lower value 0.994 | S. cerevisiae deletion strains, locus YPL055C, strain LGE1, stronger effect = lower value 0.99 and 0.992 | S. cerevisiae deletion strains, locus YPL078C, strain atp4, stronger effect = lower value 0.979 | S. cerevisiae deletion strains, locus YPL106C, strain sse1, stronger effect = lower value 0.994 | S. cerevisiae deletion strains, locus YPL240C, strain hsp82, stronger effect = lower value 0.993 | S. cerevisiae deletion strains, locus YPL241C, strain CIN2, stronger effect = lower value 1 | S. cerevisiae deletion strains, locus YPR119W, strain clb2, stronger effect = lower value 0.977 | S. cerevisiae deletion strains, locus YPR141C, strain kar3, stronger effect = lower value 0.961 | S. cerevisiae deletion strains, locus YPR163C, strain tif3, stronger effect = lower value 0.987 | S. cerevisiae deletion strains, locus YPR167C, strain met16, stronger effect = lower value 0.986 | S. cerevisiae deletion strains, strain wtn01, stronger effect = lower value 1.01 | S. cerevisiae strains, strain wild type, stronger effect = lower value 1

From PubChem BioAssay AID1159580 (chemical genetic matrix, 2015)
